Test results as given in the supplement of paper PMC11634586.
Counter-ions that a name gives are not always drawn.

test system: NCI-H1688; assay: inhibition of cell viability relative to untreated control (fraction); higher = stronger growth inhibition, active = 0.5 or more; details: 30 µM; 24 h
Method in brief: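 Inhibition of cell viability appears as a fraction, based on viability relative to untreated cells. The assay used NCI-H1688 small cell lung cancer cells seeded in 96-well plates at 3 × 10^3 cells/well, treated one day later with a natural compound library (TargetMol) at 30 µM for 24 h at 37°C and 5% CO2. Absorbance at 450 nm with Cell Counting Kit-8 was recorded in triplicate.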

SMILES | inhibition of cell viability
O=c1cc(-c2ccc(O)c(O)c2)oc2cc(O[C@@H]3O[C@H](CO)[C@@H](O)[C@H](O)[C@H]3O)cc(O)c12 [Cynaroside] | 0.705 (active)
CN(C)[C@@H]1C(O)=C(C(N)=O)C(=O)[C@@]2(O)C(O)=C3C(=O)c4c(O)cccc4[C@@](C)(O)[C@H]3C[C@@H]12 [Tetracycline hydrochloride] | 0.293 (inactive)
CC1CCC2(O)C(C)(C)C3CCC2(C)C1C3 (stereo not drawn) [Patchouli alcohol] | 0.0152 (inactive)
C/C(=C\C(=O)OCCCCCCCCC(=O)O)C[C@@H]1OC[C@H](C[C@@H]2O[C@H]2[C@@H](C)[C@H](C)O)[C@@H](O)[C@H]1O [Mupirocin] | 0.0375 (inactive)
O=C(O)C1=CO[C@@H](O[C@@H]2O[C@H](CO)[C@@H](O)[C@H](O)[C@H]2O)[C@@H]2C(CO)=CC[C@H]12 [Geniposidic Acid] | -0.0628 (inactive)
COc1ccc(/C=C/C(=O)O)cc1O [Isoferulic acid] | -0.0461 (inactive)
Cc1c(S(=O)(=O)O)oc2c1C(=O)C(=O)c1c-2ccc2c1CCCC2(C)C [Tanshinone IIA-sulfonic sodium] | -0.0961 (inactive)
CO[C@H]1C[C@@H]2CC[C@@H](C)[C@@](O)(O2)C(=O)C(=O)N2CCCC[C@H]2C(=O)O[C@H]([C@H](C)C[C@@H]2CC[C@@H](O)[C@H](OC)C2)CC(=O)[C@H](C)/C=C(\C)[C@@H](O)[C@@H](OC)C(=O)[C@H](C)C[C@H](C)/C=C/C=C/C=C/1C [Rapamycin (Sirolimus)] | 0.76 (active)
